Only some compounds are listed: those with a hit (about 0.5% of all), similar ones and a draw of the others.
MmCpn inh – inhibitors of Methanococcus maripaludis chaperonin TRiC (MmCpn) | purified Mm-Cpn ATPase, ADP Transcreener TR-FRET | Potency, µM (highest dose often 76.9 µM), inactives show at the top dose activity, negative = inhibition, hits mostly inhibitors | 330,000 tested, 0.031% active | AID 504842; note: potency is the fitted concentration of half-maximal effect; % is set by controls: 0 for no effect and ±100 for the full control effect; nearly all actives have a fitted effect of over 80% in size
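Inhibition of chaperonin ATP hydrolysis is measured as reduced ADP production, detected by competitive TR-FRET in which signal falls with ADP. Final enzyme 25 nM and ATP 10 uM, reacted 30 min at 37°C.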
B2AR arrestin – agonists driving beta-arrestin recruitment to human beta2-adrenergic receptor; beta-arrestin recruitment to beta2AR, cell-based reporter; Potency, µM (highest dose often 46.1 µM), for inactives: top-dose activation, usual class: activators; 330,000 tested, 0.02% active;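 note: potency is the fitted concentration of half-maximal effect; 0% = DMSO controls and full agonism = EC100 isoproterenol or metaproterenol; nearly all actives have a fitted effect of over 65% in size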
CCT chaperon mod – cytosolic chaperonin activity modulation. activity change, % (concentration not given with the values), hits read low. purified chaperonin ATPase assay, HTRF ADP detection, 30 min. 360,000 tested, 0.3% active; in the data active = activity change below about -30%; note: % is set by controls: 0 for no effect and ±100 for the full control effect
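First, chaperonin was dispensed at 40 nM or 20 nM final depending on batch activity. Next, compounds were pinned at 76 uM and ATP added at 10 uM. After 30 min at 37 °C, ADP detection reagents ran 30 min at ambient temperature.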
TSHR antag – human thyrotropin receptor antagonism | TSHR-expressing cells, TSH-stimulated cAMP HTRF, 2 h; stronger effect = lower value | 330,000 tested, 0.2% active | AID 504810 | activity change, negative = inhibition, % at 11.5 µM;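 active = activity change below a set negative limit, meaning inhibition stronger than a set level, cut at about -70% in these data; inconclusive = activity change between two set negative limits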; note: % is set by controls: 0 for no effect and ±100 for the full control effect
Target sequence (P16473 whole entry, looked up): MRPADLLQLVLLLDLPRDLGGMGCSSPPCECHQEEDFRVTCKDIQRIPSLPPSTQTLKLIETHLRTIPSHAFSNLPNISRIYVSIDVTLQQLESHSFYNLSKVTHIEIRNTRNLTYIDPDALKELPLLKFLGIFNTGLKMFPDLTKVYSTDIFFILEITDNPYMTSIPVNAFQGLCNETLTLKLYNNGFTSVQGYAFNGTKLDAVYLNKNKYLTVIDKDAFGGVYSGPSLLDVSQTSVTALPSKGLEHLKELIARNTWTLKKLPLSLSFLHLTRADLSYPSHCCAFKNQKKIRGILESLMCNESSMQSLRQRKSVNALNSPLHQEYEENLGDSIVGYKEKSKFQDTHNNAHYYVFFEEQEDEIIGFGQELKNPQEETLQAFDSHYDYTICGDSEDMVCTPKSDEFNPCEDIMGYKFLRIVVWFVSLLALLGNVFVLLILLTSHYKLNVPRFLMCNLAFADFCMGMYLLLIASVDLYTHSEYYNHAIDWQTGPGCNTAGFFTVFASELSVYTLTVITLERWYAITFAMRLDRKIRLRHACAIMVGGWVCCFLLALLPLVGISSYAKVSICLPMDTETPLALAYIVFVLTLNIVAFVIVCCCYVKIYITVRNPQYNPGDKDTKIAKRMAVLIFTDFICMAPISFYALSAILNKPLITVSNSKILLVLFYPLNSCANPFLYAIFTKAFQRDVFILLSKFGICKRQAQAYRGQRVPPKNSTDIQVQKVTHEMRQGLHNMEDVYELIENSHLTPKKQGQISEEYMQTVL
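Competitive HTRF cAMP read-out (cryptate anti-cAMP antibody, cAMP-d2; 30 min, room temperature) in freshly harvested TSHR cells. Compounds added before TSH at EC80 (4nM final), followed by 2 hours' incubation at 37 deg C.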
TCR activator – activators of T cell receptors. primary human leukocytes, anti-CD3, IL-2 HTRF, 48 h. Potency, µM (doses to about 9.22 µM), without a hit: top-dose activation of IL-2 secretion, hits mostly activators. 330,000 tested, under 10 active. AID 504894; note: % of control where 0% means no effect
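Primary human leukocytes incubated 48 hr with anti-CD3 beads plus compound, without co-stimulation. Secreted IL-2 measured by HTRF (europium cryptate/d2 anti-IL-2 pair, 320 nm excitation, 665 nm emission).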
* = called active by the depositor; ? = inconclusive; / = no result shown; [ ] = another dose, or the depositor's remark. Unless noted, calls come from the whole dose curve; as a rule, active = well fitted curve in the direction sought with a large enough effect; inconclusive = small, poorly fitted or top-dose-only effect, or another doubt; inactive = no such curve, though single readings can be large; an effect the other way counts as inactive or inconclusive.

SMILES | MmCpn inh | B2AR arrestin | CCT chaperon mod | TSHR antag | TCR activator
Cc1ccc(-c2csc3ncnc(-n4nc(C)cc4N)c23)cc1 | 1.7% | -0.7% | -95.1* | 4.0 | 4.6%
CCOP(=O)(CC(C(C)=O)C(O)c1ccccc1)OCC (configuration not stated) | 2.2% | -1.0% | -1.4 | 3.3 | -1.9%
COc1ccc(Cn2nnnc2C(CC(C)C)N2CCN(c3ccccc3)CC2)cc1 (configuration not stated) | 3.1% | -0.2% | 0.1 | -72.0* | -0.6%
Cc1ccc(Oc2cc(NC(=O)CCCn3nc([N+](=O)[O-])cc3C)cc([N+](=O)[O-])c2)cc1 | 0.3% | -0.3% | 2.6 | -70.5* | 6.1%[46.1 µM]
COc1cccc(CNS(=O)(=O)c2ccc3c(c2)N(C(C)=O)CCO3)c1 | 2.2% | -0.4% | 0.2 | -5.2 | 2.6%
CC1CCN(C(=O)CN(c2cccc(F)c2)S(C)(=O)=O)CC1 | 0.6% | -0.3% | -0.5 | 15.5 | 7.7%
Fc1cc(F)c(C2SCCN2C(=S)Nc2cccc(C(F)(F)F)c2)c(F)c1 (configuration not stated) | 0.1% | 0.4% | -2.9 | -72.1* | 1.2%
NS(=O)(=O)c1ccc(CCNC(=O)c2cc3ccccc3s2)cc1 | ? | -0.2% | -19.0 | -102.5* | -5.9%
CCN(CC)CCN1CNC(=S)NC1 | / | / | -34.3* | / | /
CCCCN(C(=O)c1cc(CN2C(=O)c3ccccc3C2=O)ccc1OC)c1c(N)n(CC(C)C)c(=O)[nH]c1=O | / | / | -83.7* | / | 0.2%
CC(C)C(C)(C#N)NC(=O)CSc1nc(C2CCCCC2)n(-c2ccccc2)n1 (configuration not stated) | 1.6% | -0.4% | -33.5* | -5.2 | 0.1%[46.1 µM]
COc1ccc(OCC(O)CN2CCc3ccccc3C2)cc1 (configuration not stated) | 0.6% | -0.5% | -1.0 | 9.2 | -1.2%
CCOP(=O)(Cc1ccc(C(C)(C)CC(C)=O)o1)OCC | 0.5% | -0.5% | 0.2 | -81.8* | -0.8%
CC1(CCc2ccccc2)NC(=O)N(CC(=O)N2CCc3ccccc32)C1=O (configuration not stated) | / | / | 1.0 | / | /
Fc1ccc(NCc2cccnc2)cc1 | 0.8% | 0.0% | 1.2 | -2.2 | /
O=C(CCNC(=O)C1CCN(S(=O)(=O)c2ccccc2)CC1)NCc1ccc(Cl)cc1 | 0.3% | 0.0% | -80.1* | -7.1 | 3.1%
Cn1c(=S)c2[nH]c(SCCN3CCCC3)nc2n(C)c1=O | -3.6% | 15.8µM* | -0.3 | 18.0 | 11.8%
Cn1c(CSCc2ccc(Cl)cc2)nnc1SCC(=O)Nc1nccs1 | 2.6% | -0.1% | -1.0 | -22.7 | -4.8%[46.1 µM]
O=C(CCNC(=O)C1CCN(S(=O)(=O)c2ccccc2)CC1)NCc1ccc(Cl)cc1Cl | -5.9% | 0.1% | -24.6 | -14.7 | -3.3%
O=C(Nc1c(F)cc(F)cc1Br)c1ccco1 | -0.1% | -0.1% | -101.1* | 4.6 | /
COCCN(CCOC)C(=O)c1cc2sc3ccccc3c2s1 | -3.9% | 0.0% | -31.0* | -4.7 | -5.1%
CCCCCCCCCCCCCCCCCCOC[C@H](COP(=O)([O-])OCC[N+](C)(C)C)OC | / | / | / | -81.3* | /
Cc1ccc(C(=O)CSC2=C(C#N)C(c3ccco3)C3=C(CC(C)(C)CC3=O)N2)cc1 (configuration not stated) | -3.2% | 0.4% | -46.6* | -14.1 | -4.5%
O=C1c2cccc3c([N+](=O)[O-])ccc(c23)C(=O)N1c1ccc(Cl)cn1 | -0.3% | -3.0% | -1.2 | -88.8* | -1.7%
CCOC(=O)c1ccc(NC(=O)CN2CCN(Cc3ccccc3)CC2)cc1 | 2.6% | 0.3% | -86.3* | 11.2 | 0.2%
SMILES | MmCpn inh | B2AR arrestin | CCT chaperon mod | TSHR antag | TCR activator
O=C(O)/C=C\C(=O)Nc1ccc(Oc2ccccc2)cc1 | -4.3% | -0.3% | -1.0 | 3.4 | 0.8%
CCOC(=O)c1ccc(N2C(=O)C3CC=CCC3C2=O)cc1 (configuration not stated) | -3.1% | -0.1% | -46.0* | -9.7 | -0.1%
CN(C)S(=O)(=O)c1cccc(-c2csc(=Nc3ccccc3)n2CCCN2CCOCC2)c1 | -2.5% | -0.1% | 1.1 | -10.0 | 3.1%
CCOc1ccc(C(=O)COC(=O)c2cc(=O)[nH]c3ccccc23)cc1 | -15.9% | -1.6% | -1.0 | -3.1 | 3.2%
CCC(=O)Nc1ccc(C(=O)Cn2nc(C(=O)O)c3ccccc3c2=O)cc1 | -2.9% | 0.5% | / | -3.1 | /
Cc1ccc2c(c1)c1c3n2CCN(C=O)C3CCC1 (configuration not stated) | -3.2% | 0.5% | 1.9 | -10.4 | 0.9%
Cn1c(CNC(=O)c2ccc(Cl)cc2)nnc1SCC(=O)NC1CCCC1 | 0.8% | 0.0% | -1.5 | -98.1* | -1.9%
Cc1ccc(CNC(=O)C2CCN(S(=O)(=O)c3cccc4nonc34)CC2)cc1 | 1.9% | 0.0% | 0.8 | -6.6 | 1.5%
CCOC(=O)N1CCN(C(=O)COc2ccc(S(=O)(=O)NC3CCCCC3)cc2C)CC1 | 0.9% | -1.5% | -0.4 | -0.3 | -0.1%
COc1ccc(-c2cnc3c(NC(C)=O)cc(-c4cccc(C(=O)N(C)C)c4)cn23)cc1OC | / | / | -33.0* | / | /
CC1CCC(NC(=O)C2(C)CCC(=O)N2Cc2cccnc2)CC1 (configuration not stated) | -0.7% | -0.3% | -35.5* | -4.8 | -4.0%
CC1SCC(=NOCc2ccccc2)CS1 (configuration not stated) | 0.1% | -1.1% | -1.6 | -70.4* | -1.2%
COCCNCc1ccccc1 | -0.7% | 0.0% | 0.8 | 9.1 | -4.0%
COc1ccccc1-c1noc2c1C(=O)N(Cc1cn(C3CCCC3)nn1)CC2 | / | / | -37.5* | / | /
COc1cc(NS(=O)(=O)c2cc3[nH]c(=O)c(=O)[nH]c3cc2C)cc(OC)c1OC | 1.3% | -0.2% | -1.5 | 4.4 | 1.0%
O=C(CNC(=O)COc1ccccc1)NCc1cccnc1 | 1.0% | 0.0% | -41.4* | 0.1 | -3.8%
CN(NC(=O)c1ccccc1F)c1ccc([N+](=O)[O-])cn1 | 1.3% | 0.1% | -43.0* | 1.1 | -10.5%
Cc1c(C(=O)N2CC[C@@H](N3CCC(O)CC3)[C@H](O)C2)[nH]c2ccc(Cl)cc12 | -0.2% | -0.2% | -1.1 | 21.5 | -1.2%
CCOc1ccc(C(=O)Nc2c(C(N)=O)oc3ccccc23)cc1 | -6.2% | 3.2% | -0.5 | 4.2 | -6.1%[46.1 µM]
C/C(=C\CNc1ncnc2nc[nH]c12)CO | / | / | -3.2 | / | -0.3%
NC(=S)N/N=C/c1ccccc1OC(=O)c1cc2ccccc2oc1=O | 1.7% | 12.6µM* | -2.3 | -1.0 | 1.8%
O=C(Nc1nc2ccccc2[nH]1)c1cccc(S(=O)(=O)N2CCOCC2)c1 | 1.1% | -0.5% | -2.6 | 2.1 | -0.7%[46.1 µM]
CCCCNc1cnn(-c2ccccc2)c(=O)c1Cl | -1.5% | 3.3% | 0.9 | 10.2 | 1.8%
Oc1c(Cl)cc(Cl)cc1Sc1cc(Cl)cc(Cl)c1O | 5.0% | -1.5% | / | -92.3* | /
O=C(O)/C=C/C(=O)Nc1ccc(C2(c3ccc(NC(=O)/C=C/C(=O)O)cc3)c3ccccc3-c3ccccc32)cc1 | -1.2% | -0.2% | -1.8 | -85.9* | -6.0%
O=C(CSc1nnnn1C1CC1)N1CCN(c2ccccc2F)CC1 | 0.2% | 0.1% | -0.2 | 23.8 | -0.3%
O=C(Nc1nc2ccccc2[nH]1)c1ccc(F)c(S(=O)(=O)N2CCOCC2)c1 | 2.1% | -1.1% | -43.7* | -8.1 | 7.0%[46.1 µM]
O=C(COC(=O)c1cc(=O)[nH]c2ccccc12)c1ccc(Br)cc1 | 0.1% | -0.8% | -126.4* | 21.0 | 12.5%

Assay outcomes from PubChem.
